Hits are enriched below; roughly 6.1% of the tested compounds scored in any of these assays.
D1 antagonist: human D1 dopamine receptor antagonism | P21728 | HEK293 TREx D1 cells, calcium flux, dopamine EC80; hits give low values | activity change, negative = inhibition, % at 10 µM | 360,000 compounds, 3.2% hits | AID 504652; in the data active = activity change below about -30%
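Inducible Hek293 Trex D1 cells (tetracycline, overnight, 30 C). Calcium dye 30–90 min RT. Antagonist mode: EC80 dopamine added after 180 s compound read.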
D1 PAM: human D1 dopamine receptor positive modulation; HEK293 TREx D1 cells, calcium flux, dopamine EC20 potentiation; potentiation, % at 10 µM; 360,000 compounds, 0.036% hits; AID 504651; in the data active = potentiation above about 30%
D3 antag: D3 dopamine receptor (human) antagonism; P35462; D3R cells, DiscoveRx beta-arrestin luminescence, antagonist mode; hits give low values; max response, negative = inhibition, %; 360,000 compounds, 2.5% hits; in the data active = max response below about -50%; inconclusive = no clear call, values can overlap the other calls
Target sequence (P35462 whole entry, looked up): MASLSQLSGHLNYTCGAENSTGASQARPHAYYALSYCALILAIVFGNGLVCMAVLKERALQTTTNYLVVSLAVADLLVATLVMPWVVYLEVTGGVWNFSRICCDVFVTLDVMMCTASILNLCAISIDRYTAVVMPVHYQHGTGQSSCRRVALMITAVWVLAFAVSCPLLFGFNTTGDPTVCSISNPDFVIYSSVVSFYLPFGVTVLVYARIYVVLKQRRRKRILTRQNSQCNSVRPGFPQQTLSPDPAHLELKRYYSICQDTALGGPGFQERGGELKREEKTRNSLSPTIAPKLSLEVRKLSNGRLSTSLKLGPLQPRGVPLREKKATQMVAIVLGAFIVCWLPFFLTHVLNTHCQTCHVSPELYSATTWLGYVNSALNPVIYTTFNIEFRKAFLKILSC
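Cells plated overnight at 1500 cells/well, then exposed to library compounds with dopamine controls for 90 minutes at 37 degrees C. DiscoveRx reagent added for 30–60 minutes at room temperature; luminescence read, quantitative HTS format.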
D3 ag: agonists of human D3 dopamine receptor | P35462 | D3R DiscoveRx beta-arrestin cells, luminescence, 90 min | max activation, % | 410,000 compounds, 0.58% hits | AID 652048; in the data active = max activation above about 30%
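Agonist mode: compounds and dopamine controls were applied to plated cells for 90 min at 37 degrees C after an overnight attachment at 1500 cells/well. Luminescent read-out followed 30 - 60 minutes at room temperature with DiscoveRx detection reagent.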
D1 ag: agonists of human D1 dopamine receptor. P21728. HEK293 T-REx D1 cells, calcium flux, agonist mode. activation, % at 2 µM. 360,000 compounds, 1% hits. AID 504660; in the data active = activation above about 30%
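Agonism was scored from calcium flux recorded over 180 s (1 read/s) after pintool compound addition, following a 10-cycle baseline. Cells were inducible force-coupled HEK293 TREx D1, plated overnight at 30 C and loaded with no-wash calcium dye.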
Of the large screens only hits and unclear results are named; the others gave an inactive call.

COc1ccc(OCC(=O)OCC(=O)N2C(C)CCCC2C)cc1 (centres undefined)	D1 antagonist -36.2 (no result: D1 PAM)
CCc1nn(C(C)C(=O)NCCN2CCN(c3cccc(C)c3C)CC2)c(=O)c2cc3occc3n12 (centres undefined)	D3 antag -59
O=S1(=O)CCOC[C@H](c2ccccc2)N1Cc1cccc(Cl)c1	D3 antag -59.5
CCN(CC)c1ccc(NC2=C(Cl)C(=O)c3ccccc3C2=O)cc1	D1 antagonist -39, D3 antag -82
Cc1ccccc1C(=O)N1CC/C(=N\OS(=O)(=O)O)c2ccc(Cl)cc21	none (no result: D1 antagonist, D1 PAM, D3 antag, D1 ag)
Cc1nc(-c2ccccc2)sc1CCNS(=O)(=O)c1ccccc1	none (no result: D3 antag)
COc1ccc(-c2onc(C)c2C)cc1S(=O)(=O)N(C)Cc1ccccc1	none (no result: D3 antag)
Cc1cc2c(s1)c1cnn(Cc3ccc(Cl)cc3)c(=O)c1n2C	none (no result: D3 antag, D3 ag)
COc1ccccc1N(Cc1ccccc1)S(=O)(=O)c1cc(C(=O)O)ccc1Cl	none
CCc1nc2ccccc2n1Cc1ccccc1F	none
CCc1ccc(N2CC(C(=O)N/N=C/c3ccccc3OC)CC2=O)cc1 (centres undefined)	none
O=C(NCc1cccc(C(F)(F)F)c1)c1ccc2sc([C@H]3C[C@H](O)[C@@H](CO)O3)nc2c1	none (no result: D1 antagonist, D1 PAM, D1 ag)
CCOC(=O)N1CCN(C(=O)COC(=O)CSc2ccc([N+](=O)[O-])cc2)CC1	D3 antag -52
C[C@H](NC(=O)c1[nH]cnc1C(=O)Nc1ccccc1F)c1ccccc1	none (no result: D1 antagonist, D1 PAM, D1 ag)
CCCS(=O)(=O)c1nc(S(=O)(=O)c2ccc(C)cc2)c(N(C)Cc2ccccc2)s1	D1 ag 35 (no result: D3 antag)
N#Cc1cccc(C(c2nnnn2C2CCCC2)N2CCCCCC2)c1 (centres undefined)	D3 antag -54
CC(C)(C)CC(C)(C)NC(=S)NC1CCN(Cc2ccccc2)CC1	D3 antag inconclusive
CS(=O)(=O)Nc1ccc(C(=O)Nc2ccc3ccccc3c2)cc1	D1 antagonist -38
CCCCn1c(=O)c(Cc2ccccc2)c(O)c2ccccc21	none
CCCN(CCC)C(=O)Cn1c(=O)n(-c2ccc(Cl)c(Cl)c2)c(=O)c2c(C)c(C(=O)N(C)C)sc21	none (no result: D3 antag)
CCc1nc2c(c(=O)c3ccccc3n2C)c(=O)n1C1CCCCCC1	D3 antag inconclusive, D1 ag 195
COc1ccccc1NS(=O)(=O)c1cccc(C(=O)NNC(=O)c2ccc(=O)[nH]c2)c1	D1 antagonist -32 (no result: D1 PAM)
Cc1c(N=Nc2ccc(O)cc2)c(=O)n(-c2ccccc2)n1C	none
C=C1CC(COc2cc(=O)oc3ccccc23)(c2ccccc2)OC1=O (centres undefined)	D3 antag -114 (no result: D1 antagonist, D1 PAM, D1 ag)
CCC1CCc2sc(C(=O)NCC(c3ccc(OC)cc3)N3CCOCC3)cc2C1 (centres undefined)	D3 antag -91
CCCCCCNS(=O)(=O)c1ccc(OC)c(OC)c1	D3 ag 32
CC(C)(C)c1ccc(S(=O)(=O)NCCN2CCOCC2)cc1	none (no result: D1 antagonist, D1 PAM, D1 ag)
C=CCn1c(SCC(=O)Nc2sc(C)c(C)c2C(=O)OCC)nnc1-c1sc(N)nc1C	none
CCOc1ccc(CCNC(=O)c2ccc(CS(=O)(=O)c3ccccc3C)o2)cc1OCC	none (no result: D3 antag)
CCCCCCc1cc2cc(S(=O)(=O)c3ccc(F)c(Cl)c3)c(=O)oc2cc1O	D3 ag 69, D1 ag 51
O=c1c2cc(N3CCOCC3)ccc2[nH]c(=S)n1CCCN1CCCCCC1	D3 antag inconclusive
Cc1nn(C)c(C)c1CNC(=O)c1cnn2c1NC(c1ccccc1)CC2C(F)(F)F (centres undefined)	none
C=CCN(CC=C)CCOc1cc(C)ccc1[N+](=O)[O-]	D3 antag inconclusive
Cc1cc(Br)ccc1NC(=O)Cn1cc(S(=O)(=O)N2CCN(c3ccccc3F)CC2)c2ccccc2c1=O	none (no result: D3 antag)
COc1ccc(-c2csc(N(CCCN(C)C)C(=O)c3ccccc3Cl)n2)cc1	D3 antag -71.5 (no result: D1 antagonist, D1 PAM, D1 ag)
COc1cccc(C(=O)NNS(=O)(=O)c2ccc(C)cc2)c1	none
Cc1nc2ccccn2c1C(=O)NC1CCCc2ccccc21 (centres undefined)	D1 antagonist -34
Cn1ncc2c(=O)n(CC(=O)NC34CC5CC(CC(C5)C3)C4)cnc21	D1 antagonist -34
Cc1n(N)c2ccccc2[n+]1CC(=O)c1ccccc1	D3 antag -82
CC1(Oc2cccc(C#N)c2)CCN(Cc2ccccc2OC(F)F)C1 (centres undefined)	D3 antag -88.8 (no result: D1 antagonist, D1 PAM, D1 ag)
O=C(CCN1CCC(c2ccccc2)C1)c1ccccc1 (centres undefined)	D3 antag inconclusive
CCCCCCCC[n+]1cccc(C(=O)N(CC)CC)c1	none
COc1ccc(N=Cc2c(O)c3ccccc3n2C(C)=O)cc1	D1 ag 119
COc1ccc(NS(=O)(=O)c2cccc(C(=O)OCC(=O)N3CCN(c4ccc(OC)cc4)CC3)c2)cc1	D1 antagonist -69
COc1cc(OC)cc(C(=O)Oc2c(CN3CCOCC3)cc(Cl)c3cccnc23)c1	D3 antag -64
Cc1ccc(-c2nn(-c3cc(Cl)ccc3[N+](=O)[O-])c(=O)c3ccccc23)cc1C	D1 antagonist -49
COc1ccc(N2CCN(C(=O)Nc3cn(CC(C)C)c(=O)c4ccccc34)CC2)cc1	none (no result: D3 antag)
Cc1ccc(-c2nc(S(=O)(=O)c3ccccc3)c(SCC(=O)NC3CCCCC3)o2)cc1	none (no result: D3 antag)
COc1ccc(/C=C/C(=O)c2ccc3c(c2)OCCO3)cc1[N+](=O)[O-]	D3 antag -51
CCOc1ccccc1CNC(=O)CCCn1c(=O)c2cccn2c2ccc(F)cc21	none (no result: D3 antag)
O=C(N/N=C\c1ccc(Cl)s1)c1ccc(Cn2cccn2)o1	none

Assay outcomes as filed in PubChem BioAssay.
